# According to PubChem BioAssay (Tox21):
# Records with an inconclusive call do not appear. A call without a number means that no potency is given here. Activity calls are given as the source filed them. Calls follow the shape of the full dose curve.
# Assay: p53 small molecule agonists, cell-based qHTS assay: qHTS cell viability counter screen (AID 1963581); also: nearly all actives have a fitted effect of over 45% in size
# Details: p53RE-bla HCT-116 viability, ATP luminescence, 16 h; series mostly up to 66 µM
# From the text: National Center for Advancing Translational Sciences [NCATS]
# Division of Preclinical Innovation [DPI]
# U.S. Environmental Protection Agency [EPA]
# National Institutes of Environmental Health Sciences [NIEHS]
# National Toxicology Program [NTP]
# U.S. Food and Drug Administration [FDA]
# p53, a tumor suppressor protein, is activated following cellular insult, including DNA damage and other cellular stresses. The activation of p53 regulates cell fate by inducing DNA repair, cell cycle arrest, apoptosis, or cellular senescence. The activation of p53, therefore, is a good indicator of DNA damage and other cellular stresses. The CellSensor p53RE-bla HCT-116 cell line (Invitrogen) contains a stably integrated beta-lactamase reporter gene under control of the p53 response elements. The activation of the reporter gene under culture conditions can be detected by fluorescence intensity. This cell line was used to screen the Tox21 compound library in a 1536-well plate format and to identify agonists that activate the p53 signaling pathway. The cytotoxicity of the Tox21 compound library against the p53 RE-bla HCT-116 cell line was tested in parallel by measuring the intra cellular ATP content in the same wells.
# Tox21 Assay Protocol Summary:
# The p53RE-bla cells were dispensed at 4,000 cells/5 ul/well in 1536-well black wall/clear bottom plates using a Multidrop dispenser. After the assay plates were incubated at a 37 C/5% CO2 incubator for 5 hours, 23 nL of compounds dissolved in DMSO, positive controls or DMSO only was transferred to the assay plate by a pin tool. The plates were incubated at 37 C for 16 hours. After 1 uL of LiveBLAzerTM B/G FRET substrate was added using a Flying Reagent Dispenser, the plates were incubated at room temperature for 2 hours, and fluorescence intensity was measured by an Envision plate reader. For cell viability readout that measures cytotoxicity, 4 ul/well of CellTiter-Glo reagent was added into the assay plates using a Flying Reagent Dispenser. After 30 min incubation at room temperature, the luminescence intensity in the plates was measured using a ViewLux plate reader.
# Potency is read from the fitted curve at half-maximal effect.
Compound,Potency,"activity change, negative = cytotoxicity"
c1cc(OCC2CO2)ccc1Cc1ccc(OCC2CO2)cc1 (stereo not given),inactive,–
CN1CC[C@]23c4c5ccc(O)c4O[C@H]2[C@@H](O)C=C[C@H]3[C@H]1C5,inactive,–
CCC(CC)(CNC(=O)CCCO)c1cccc(OC)c1,inactive,–
Oc1cccc(Cl)c1,inactive,–
C=CC(=O)OCC,inactive,–
C[C@H](CN1CCOCC1)C(C(=O)N1CCCC1)(c1ccccc1)c1ccccc1,inactive,–
CC/C(=N\OC/C=C/Cl)C1=C(O)CC(C2CCOCC2)CC1=O (stereo not given),inactive,–
OC(c1ccc(Cl)cc1)(c1ccc(Cl)cc1)C(Cl)(Cl)Cl,inactive,–
O=C(O)[C@H](O)[C@@H](O)C(=O)O,inactive,–
Cc1ccc2nc3sc(=O)sc3nc2c1,–,-2.54% [at 13.5 µM] (inactive)
CCCCc1ccc(O)cc1,inactive,–
CCc1ccc(C(=O)NN(C(=O)c2cc(C)cc(C)c2)C(C)(C)C)cc1,inactive,–
COc1ccc(C(c2ccc(OC)cc2)C(Cl)(Cl)Cl)cc1,inactive,–
COP(=O)(OC)O/C(=C/Cl)c1cc(Cl)c(Cl)cc1Cl,inactive,–
CC(C)(C)c1ccc(OP(=O)(Oc2ccccc2)Oc2ccccc2)cc1,inactive,–
CC(C)C(Br)C(=O)NC(N)=O (stereo not given),inactive,–
CC(C)(C)c1cc(O)ccc1O,inactive,–
CC1(C)[C@H](C=C(Cl)Cl)[C@@H]1C(=O)O[C@@H](C#N)c1cccc(Oc2ccccc2)c1,inactive,–
C=C(Cl)CSC(=S)N(CC)CC,inactive,–
CC(C)(OO)c1ccccc1,inactive,–

Compound,Potency,"activity change, negative = cytotoxicity"
C=CC(=O)OCCCCO,inactive,–
O=CNC(N1CCN(C(NC=O)C(Cl)(Cl)Cl)CC1)C(Cl)(Cl)Cl (stereo not given),inactive,–
O=C(c1ccccc1)C(Cl)Cl,inactive,–
O=S1(=O)OCC2C(CO1)C1(Cl)C(Cl)=C(Cl)C2(Cl)C1(Cl)Cl (stereo not given),inactive,–
CC(C)C(Nc1ccc(C(F)(F)F)cc1Cl)C(=O)OC(C#N)c1cccc(Oc2ccccc2)c1 (stereo not given),inactive,–
O=C1Nc2ccc(Cl)cc2C(c2ccccc2)=NC1O (stereo not given),inactive,–
CCOC(=O)N(C)C(=O)CSP(=S)(OCC)OCC,inactive,–
NCC(CC(=O)O)c1ccc(Cl)cc1 (stereo not given),–,-8.51% [at 0.249 µM] (inactive)
C[C@H]1CNCCc2ccc(Cl)cc21,inactive,–
O=CC=O,inactive,–
O=C(O)CBr,inactive,–
CCN(CC)c1c([N+](=O)[O-])cc(C(F)(F)F)c(N)c1[N+](=O)[O-],inactive,–
ClCBr,inactive,–
COc1ccc([N+](=O)[O-])cc1O,inactive,–
Oc1ccccc1Br,inactive,–
CN(C1CCCCC1)C1CCCCC1,inactive,–
COP(N)(=S)Oc1ccccc1C(=O)OC(C)C (stereo not given),inactive,–
[Hg+2].[I-].[I-],18.2 µM (active),–
CC(C)CP(=S)(S)CC(C)C,inactive,–
CC(C)CC(C)Nc1ccc(Nc2ccccc2)cc1 (stereo not given),inactive,–
